TrxR1 substrate: qHTS Assay for Substrates of Mammalian Selenoprotein Thioredoxin Reductase 1 (TrxR1): qHTS. hit rate 0.01% among 390,000. AID 588456, 2011. Thioredoxin reductase 1, cytoplasmic (Rattus norvegicus), O89049. Potency, µM (series often up to 114 µM), for inactives: at the highest dose activity change, negative = substrate turnover. purified TrxR1 substrate turnover, NADPH consumption readout; further: potency means the concentration at half of the fitted maximal effect; nearly all actives have a fitted effect of over 50% in size
Target sequence (O89049 whole entry, looked up): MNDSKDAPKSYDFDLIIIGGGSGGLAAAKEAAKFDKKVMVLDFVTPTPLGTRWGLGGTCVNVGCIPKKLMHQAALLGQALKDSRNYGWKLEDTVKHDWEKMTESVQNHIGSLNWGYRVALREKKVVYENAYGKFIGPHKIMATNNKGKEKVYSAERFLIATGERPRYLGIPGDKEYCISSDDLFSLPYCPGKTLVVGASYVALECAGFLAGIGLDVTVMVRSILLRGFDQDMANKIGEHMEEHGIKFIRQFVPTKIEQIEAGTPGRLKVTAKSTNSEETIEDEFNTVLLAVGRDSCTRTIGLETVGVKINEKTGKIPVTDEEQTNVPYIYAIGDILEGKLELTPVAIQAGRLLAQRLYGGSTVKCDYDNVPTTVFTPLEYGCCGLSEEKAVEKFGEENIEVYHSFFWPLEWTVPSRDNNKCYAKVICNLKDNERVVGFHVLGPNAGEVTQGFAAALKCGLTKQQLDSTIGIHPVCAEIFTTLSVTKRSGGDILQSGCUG
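Rat TrxR1, dispensed at 90 nM, was prereduced with 400 uM NADPH (final) for 5 min at ~22 deg C, then incubated with compound 15 min before 400 uM selenite. A first-read NADPH fluorescence drop versus no-compound background flagged substrates.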
PI4K2A block: qHTS for small molecular inhibitors of PI4K2A; purified PI4K2A, ADP-Glo luminescence, 1 h; hits give low values; Phosphatidylinositol 4-kinase type 2-alpha (Homo sapiens), Q9BTU6; AID 1346378, 2018; hit rate 0.13% among 420,000; activity change, negative = inhibition, % at 76.9 µM; in the data active means activity change below about -50%; inconclusive means mostly about -30% to -49%;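 further: -100% = wells without enzyme as full effect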
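In this quantitative HTS, ADP production by PI4K2A was quantified luminescently after 1 h at ambient temperature; 100 microM adenosine served as plate-quality control.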
rTrxR1 inhibitor: qHTS Assay for Inhibitors of Mammalian Selenoprotein Thioredoxin Reductase 1 (TrxR1): qHTS | AID 588453, 2011 | hit rate 1% among 390,000 | Thioredoxin reductase 1, cytoplasmic (Rattus norvegicus), O89049 | Potency, µM (top dose mostly 114 µM), for the others: at the highest dose activity change, negative = inhibition, usual class: inhibitors | recombinant rTrxR1, NADPH fluorescence consumption, selenite substrate; further: potency means the concentration at half of the fitted maximal effect; nearly all actives have a fitted effect of over 65% in size
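Rat TrxR1 (90 nM in the dispensed reagent) was pre-reduced with 400 uM NADPH for 5 min at room temperature, then incubated with compound for 15 min. After 400 uM selenite was added, NADPH fluorescence (Ex 340/Em 450 nm) was followed for 8 min.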
Giardia killer: Small Molecules that selectively kill Giardia lamblia: qHTS | hit rate 0.15% among 340,000 | Giardia lamblia trophozoite viability | activity change, % at 7.66 µM, hits read low; in the data active means activity change below about -80%; inconclusive means between about -30% and that limit;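 further: parasites exposed to compound for two days anaerobically before the ATP read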
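Viability, read as ATP luminescence: trophozoites at 100 cells/well, compound added, 48 hrs anaerobic at 37 deg C, then 15-30 min room-temperature development before reading.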
Coupling enz: qHTS Assay for Inhibitors of Fructose-1,6-bisphosphate Aldolase from Giardia Lamblia: Coupling assay counterscreen. coupling enzyme system counterscreen, AmpLite Red fluorescence. hit rate 0.67% among 290,000. activity change, negative = inhibition, % at 58.2 µM, hits read low. AID 2472, 2010; in the data active means activity change below about -30%
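Fluorescence at 525 nm excitation and 598 nm emission measured inhibition of the coupled detection system without aldolase. Compounds (at 57.5 uM final) were preincubated 10 min at room temperature with coupling enzyme reagent before a 20 min substrate/AmpLite Red step.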
GALK inhibitor: qHTS Assay for Inhibitors of Human Galactokinase (GALK). AID 1868, 2009. Purified GALK, Kinase-Glo residual ATP luminescence. Potency, µM (series often up to 57.5 µM), for inactives: at the top dose activity change, negative = inhibition, hits mostly inhibitors. P51570. hit rate 0.007% among 270,000; further: potency means the concentration at half of the fitted maximal effect
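The enzyme phosphorylates galactose (100 uM) using ATP (35 uM); inhibition is detected as higher residual ATP, quantified by bioluminescence after 1 h reaction at room temperature, pH 8.0.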
* = called active by the depositor; ? = inconclusive; nt = no result given; ! = not active in a repeat; [ ] = dose if it differs, or a comment. Most compounds without a hit are left out; they make up all but 1.5% or so of the library. Unless noted, the call rests on the fitted dose curve; in most records, active means well fitted curve in the direction sought with a large enough effect; inconclusive means small, poorly fitted or top-dose-only effect, or another doubt; inactive means no such curve, though single readings can be large; an effect the other way counts as inactive or inconclusive. Unless noted, on the % scale 0 is the no-effect control and ±100 the full control effect.

SMILES	TrxR1 substrate	PI4K2A block	rTrxR1 inhibitor	Giardia killer	Coupling enz	GALK inhibitor
CCCCOC(=O)c1ccc(NS(=O)(=O)c2c(C)nc3scc(C)n3c2=O)cc1	-2%	-4	13%	nt	nt	nt
CCCCCC(=O)N/N=C/c1ccc([N+](=O)[O-])o1	1%	-1	?	-103*	-3	0%
CNS(=O)(=O)c1cccc(C(=O)OCc2cc(C(C)=O)ccc2OC)c1	5%	0	18%[57.1 µM]	1	4	-6%
COc1ccc(C(=O)CSc2nnc(-c3ccco3)n2C)cc1	-1%[57.1 µM]	8	?	3	0	1%
O=C(O)c1ccc2cccnc2n1	10%[57.1 µM]	-5	12%[57.1 µM]	14	-39*	-1%
O=C(/C=C1\C(=O)Nc2ccccc21)/C=C1\C(=O)Nc2ccccc21	1%	-3	1µM*	-17	-9	-4%
O=C(CSc1ccsc1[N+](=O)[O-])NC1CCCC1	-1%	-6	?	-90*	0	-1%
CC1=CC(C)(C)Nc2ccc(OC(=O)C(C)N3C(=O)c4ccccc4C3=O)cc21 (centres undefined)	-10%	-2	-5%	3	0	-3%
COC(=O)N1C2CC3(C)CC(=O)CC1(C)C3c1ccccc12 (centres undefined)	nt	nt	nt	nt	-5	nt
CCCCC1=CC2=CC(=O)C(C)(OC(=O)CC)C(=O)C2=CN1C(CO)CO (centres undefined)	-6%	-9	-11%	21	-42*!	-2%
CCCCCCCCOc1ccccc1C(=O)Nc1ccc(C(=O)OCC[N+](C)(CC)CC)cc1	nt	-4	nt	nt	nt	nt
O=C(CCCCCCCCC#CI)Oc1ccccc1	nt	-2	nt	nt	nt	nt
Cc1ccc(C(=O)NCC(=O)NCC(=O)OCC(=O)c2ccc(Br)cc2)cc1	7%	-6	23%	15	5	1%
Cc1ccc2oc(-c3ccccc3C(=O)O)cc(=O)c2c1	7%[57.1 µM]	-6	-13%	-17	5	1%
O=C(CCCOc1ccc(Cl)cc1Cl)N/N=C/c1ccccc1	-5%	5	-7%	7	-48*	-2%
CCCSc1ncc(Cl)c(C(=O)Nc2c(C(=O)c3ccc(C)cc3)oc3ccccc23)n1	13%	1	27%	nt	nt	nt
CCOC(=O)C(=Cc1ccc(Br)cc1)C(=O)OCC	-1%	23	25µM*	5	-6	1%
Cc1cc(C)c(S(=O)(=O)NCC23C=CC(O2)C2C(=O)N(c4ccccc4)C(=O)C23)c(C)c1 (centres undefined)	-13%	4	14µM*	-29	nt	-1%
CCOC(=O)[C@@]12CCC3=C1N(CCC3)C(=O)[C@H](CC(=O)NCCc1ccccc1OC)C2	nt	1	nt	nt	nt	nt
Cc1ccc(C)c(OCCCC(C)(C)C(=O)O)c1	10%	-62*!	32%	-5	11	0%
Oc1ccc(N=Cc2cc(Br)c(N3CCOCC3)o2)cc1	-7%	-5	32µM*	11	-28	0%
Cc1cc(C)c(S(=O)(=O)/N=C2\C=C(NS(=O)(=O)c3ccccc3)C(=O)c3ccccc32)c(C)c1	-4%	-17	-15%	14	-20	5%
COc1ccc2cc3cc(C(=O)Nc4ccccc4N4CCN(C)CC4)oc3nc2c1	9%	1	13%	-87*	1	1%
CCN(CC)C(=O)CC[C@@H]1CC[C@]2(CCCN(Cc3ccc(Br)cc3)C2)O1	nt	-1	nt	nt	nt	nt
O=C(/C=C/c1ccco1)NCC1COc2ccccc2O1 (centres undefined)	1%	-3	16µM*	21	6	-2%
SMILES	TrxR1 substrate	PI4K2A block	rTrxR1 inhibitor	Giardia killer	Coupling enz	GALK inhibitor
Nc1cc(C(F)(F)F)ccc1S	nt	-10	nt	nt	nt	nt
COC(=O)c1cnn(-c2nc(OC)cc(OC)n2)c1C	-5%	-4	0%	18	0	1%
CC(C)C(=O)Nc1cccc(C2CN3CCSC3=N2)c1 (centres undefined)	nt	-2	nt	nt	nt	nt
COc1cccc(CNC(=O)c2ccc(CN3CC(=O)N4CCCCC4C3=O)cc2)c1 (centres undefined)	7%	-2	17%	nt	nt	nt
O=CN1N=C(c2ccccc2)CC1c1ccc(Cl)cc1 (centres undefined)	-15%	-6	-17%	-12	1	1%
Cn1nc([N+](=O)[O-])c(C(C#N)c2ccccn2)c(Cl)c1=O (centres undefined)	-4%	1	2.8µM*	-27	-15	-3%
CCOC(=O)c1nn(-c2ccc(OC)cc2)c(=O)c2c(N)scc12	3%[57.1 µM]	-27	30%[57.1 µM]	-13	-53*	1%
CCOc1cc(/C=C2\C(=O)ON=C2c2ccccc2)ccc1OC	1%	8	18µM*	6	-2	3%
COc1ccccc1-c1nn2c(-c3cc(C)[nH]n3)nnc2s1	-10%[0.0914 µM]	nt	-14%	20	nt	nt
CCOC(=O)c1[nH]c(=O)[nH]c1CSc1nc(C)cc(C)n1	-2%[57.1 µM]	2	-5%[57.1 µM]	10	1	-5%
CCCOc1cccc(C2c3c(oc4ccc(F)cc4c3=O)C(=O)N2c2nc(C)c(C(C)=O)s2)c1 (centres undefined)	1%	-2	8%	nt	nt	nt
CCc1nnc(NS(=O)(=O)c2ccc(NC(=S)NC(=O)c3ccc(OC)cc3)cc2)s1	-11%	3	11µM*	-6	1	0%

Screening results as filed in PubChem.
